Screening data (PubChem BioAssay)
Sampled rows, rich in hits. Any-hit rate of the full collection: about 8.8%.
IL-1B inflam inh = inhibitors of inflammasome signaling (IL-1 beta secretion); THP-1 LPS/ATP IL-1B secretion, AlphaLISA, 16 h; hits give low values; 360,000 compounds, 4.7% hits; activity change, % at 57.5 µM; AID 743279; in the data active = activity change below about -50%; inconclusive = mostly about -30% to -49%
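Secreted IL-1B measured by AlphaLISA bead assay after 16 h compound exposure of THP-1 cells; compounds (final up to 57.5 uM) added 1 h before LPS (250 ng/mL) and ATP (1.25 mM) stimulation; lower signal means less secretion.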
HT1080-NT tox = kills 2HG-producing HT-1080-NT fibrosarcoma cells; HT-1080-NT fibrosarcoma viability, CellTiter-Glo ATP luminescence, 48 h; Potency, µM (top dose mostly 46.1 µM), actives largely listed as cytotoxic; 360,000 compounds, 1.6% hits; AID 686970;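 also: NT is the 2HG producing partner of a matched IDH1 knockdown line; nearly all actives have a fitted effect of over 55% in size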
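HT-1080-NT fibrosarcoma cells (2HG-overproducing), 750 cells/well in RPMI with 5% FBS, dosed after 2 h and incubated 48 h at 37C. CellTiter-Glo luminescence normalized to DMSO and no-cell wells; concentration-response curves fitted and classed.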
KB-V1 MDR tox = kills drug-selected multidrug resistant KB-V1 cells; KB-V1 MDR cells viability, CellTiter-Glo, 72 h; Potency, µM (top dose mostly 46.1 µM), most hits filed as cytotoxic; 400,000 compounds, 3.4% hits; also: nearly all actives have a fitted effect of over 60% in size
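Compound-treated KB-V1 multidrug-resistant cells, 72 h, 37 degrees C; viability by CellTiter-Glo. Fitted qHTS curves give the values.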
HT1080 IDH1KD tx = HT-1080 IDH1 knockdown cell toxicity (counter line). AID 686971. 360,000 compounds, 2% hits. Potency, µM (titrated, usually from 46.1 µM), hits mostly cytotoxic. HT-1080 IDH1 knockdown viability, ATP luminescence, 48 h
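CellTiter-Glo luminescence after 48 h compound exposure at 37 degrees C of IDH1-knockdown HT-1080 cells in 5% FBS RPMI. %Activity scaled between DMSO wells and cell-free media wells, with curves fitted and assigned curve classes.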
KB-3-1 cytotox = KB-3-1 parental cell cytotoxicity. AID 1347075. 400,000 compounds, 1.4% hits. KB-3-1 viability, CellTiter-Glo ATP luminescence, 72 h. Potency, µM (highest dose often 46.1 µM), actives largely listed as cytotoxic; also: nearly all actives have a fitted effect of over 60% in size
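KB-3-1 parental drug-naive adenocarcinoma cells in DMEM/10% FBS, incubated 72 h at 37 C with pin-transferred compounds across a concentration series. Viability by CellTiter-Glo luminescence; concentration-response curves fitted after normalization.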
Of the large screens only hits and unclear results are named; the others gave an inactive call. Unless noted, calls follow the shape of the dose curve; as a rule, active = well fitted curve in the direction sought with a large enough effect; inconclusive = small, poorly fitted or top-dose-only effect, or another doubt; inactive = no such curve, though single readings can be large; an effect the other way counts as inactive or inconclusive.

O=C(c1[nH]c(C(F)(F)F)nc1-c1ccccc1)N1CCc2ccccc2C1	none
O=C(NCC(=O)N(CC1CCCO1)C1(C(=O)NC2CCCCC2)CCCCC1)c1ccccc1 (stereo not drawn)	KB-V1 MDR tox 3.26µM
Cc1ccc(S(=O)(=O)NC2c3cccc4cccc(c34)C2Sc2nncn2C)cc1 (stereo not drawn)	KB-3-1 cytotox inconclusive
CCC1=Nc2cc(C(=O)NCCCOC)ccc2Sc2ccc(Br)cc21	KB-V1 MDR tox inconclusive, KB-3-1 cytotox 0.82µM (no result: IL-1B inflam inh, HT1080-NT tox, HT1080 IDH1KD tx)
COc1ccc(N2CCN(CCCNC(=O)c3cnn(-c4ccc(F)cc4)c3-n3cccc3)CC2)cc1	KB-V1 MDR tox inconclusive, KB-3-1 cytotox 23.1µM (no result: IL-1B inflam inh, HT1080-NT tox, HT1080 IDH1KD tx)
CC(C)(O)C#Cc1ccc(C(=O)NC2CCCCC2)s1	KB-V1 MDR tox inconclusive
Cc1cc([N+](=O)[O-])ccc1NCc1ccc2c(c1)OCCO2	IL-1B inflam inh -51, KB-V1 MDR tox inconclusive
COc1cc2c(cc1OC)CN(C(=O)c1ccc(Br)o1)CC2	none
O=C(O)c1cccc(Cn2c(Cl)c(/C=N/Nc3ccccc3)sc2=O)c1	HT1080-NT tox inconclusive, KB-V1 MDR tox inconclusive, HT1080 IDH1KD tx 5.8µM
COc1cc(OC)c(/C=C/c2ccc3ccccc3[n+]2C)c(OC)c1	KB-3-1 cytotox 0.73µM (no result: IL-1B inflam inh, HT1080-NT tox, HT1080 IDH1KD tx)
Cc1cccc(-c2nc(CS(=O)CC(=O)N3CC(C)CC(C)C3)c(C)o2)c1 (stereo not drawn)	KB-V1 MDR tox inconclusive
COc1ccc(Cl)cc1Cn1c(C)c(C(=O)NCc2ccc(F)cc2)sc1=O	KB-V1 MDR tox 15µM, HT1080 IDH1KD tx inconclusive, KB-3-1 cytotox inconclusive
O=C(Cc1cccc(C(F)(F)F)c1)Nc1ccccc1	none
CCCNC(=O)c1ccc2c(=O)c(O)c(-c3ccc(C)cc3)[nH]c2c1	KB-3-1 cytotox inconclusive
CCOC(=O)c1c(C)c(C(=O)Nc2ccc3c(c2)OCCO3)c(C)n1C	HT1080-NT tox inconclusive, KB-V1 MDR tox 14.6µM, HT1080 IDH1KD tx inconclusive, KB-3-1 cytotox inconclusive
CC(C)COc1ccc(C(=O)N2CCC(c3nc4ccccc4s3)CC2)cc1	none (no result: IL-1B inflam inh, HT1080-NT tox, HT1080 IDH1KD tx)
CCOC(=O)CSc1nc2c(sc(=S)n2-c2ccccc2OC)c(=O)n1-c1ccccc1OC	IL-1B inflam inh -64
Cc1ccc(Nc2c([N+](=O)[O-])c(=O)n(C)c3ccccc23)cc1C	HT1080-NT tox inconclusive, KB-V1 MDR tox inconclusive, HT1080 IDH1KD tx inconclusive
Cc1c(C(=O)NCc2ccc(C#N)cc2)sc(=O)n1Cc1ccccn1	KB-V1 MDR tox inconclusive
Cc1ccc(S(=O)(=O)Nc2ccc3nc(-c4cccn4C)[nH]c3c2)cc1	IL-1B inflam inh -50, KB-3-1 cytotox inconclusive
O=C(CN1CCN(Cc2ccccc2)CC1)NCc1ccccc1Cl	none
CCCn1c2ccc(C)cc2c2nnc(SCCN3CCOCC3)nc21	IL-1B inflam inh -61, HT1080-NT tox inconclusive, KB-V1 MDR tox inconclusive, HT1080 IDH1KD tx inconclusive
Cc1cccc(N2CCN(C(=O)c3[nH]c(C(F)(F)F)nc3-c3ccccc3)CC2)c1C	HT1080-NT tox inconclusive, KB-V1 MDR tox inconclusive, HT1080 IDH1KD tx 0.58µM, KB-3-1 cytotox 2.3µM
Cc1ccc(C(NC(=O)N2CCCCC2)=C(Cl)Cl)cc1F	IL-1B inflam inh -71
CCC(C(=O)NC(C)(C)C)N(Cc1ccc(F)cc1)C(=O)c1snc(C(N)=O)c1N (stereo not drawn)	none
Cc1ccc2c(c1)c1c(n2CC(O)CNC2CCCCC2)CCCC1 (stereo not drawn)	IL-1B inflam inh -112, HT1080-NT tox 21µM, KB-V1 MDR tox inconclusive, HT1080 IDH1KD tx 16µM, KB-3-1 cytotox inconclusive
Cc1ccsc1C(=O)NNC(=O)c1ccncc1	none
COc1cc(-c2onc3ccc(Br)cc23)cc(OC)c1OC	HT1080-NT tox 1.8µM, KB-V1 MDR tox 2.1µM, HT1080 IDH1KD tx 1.8µM, KB-3-1 cytotox 5.2µM
Cc1cc(-c2nc3ccccc3o2)c2ccccc2n1	KB-V1 MDR tox 13µM
COCCCn1c(-c2ccco2)nc2ccccc2c1=O	KB-V1 MDR tox inconclusive
CCn1cc(C(=O)N2CCN(c3cc(C)ccc3C)CC2)c(=O)c2cc(S(=O)(=O)N3CCCCC3)ccc21	none (no result: IL-1B inflam inh, HT1080-NT tox, HT1080 IDH1KD tx)
CC(C)(C)C(=O)Nc1cccc(-c2ncon2)c1	none
O=C(Cn1nc(CNc2ccc(Cl)cc2)[n+]2c1CCCCC2)c1ccc(Br)cc1	IL-1B inflam inh -52, KB-3-1 cytotox inconclusive
CCC(CC)C(=O)N1N=C(c2ccc(NS(C)(=O)=O)cc2)CC1c1ccc(C)cc1 (stereo not drawn)	KB-V1 MDR tox 18.4µM
CCOc1ccc(NC(=O)CN(C)C(=O)c2cn3ccccc3n2)cc1OCC	none
CCOCC(=O)Nc1ccc([N+](=O)[O-])cc1OC	IL-1B inflam inh -62.0, KB-V1 MDR tox inconclusive
O=C1CCCN1CCC(=O)N1CCCC(Nc2ccc(F)c(F)c2)C1 (stereo not drawn)	none
Nc1ccc(-c2nc3ccc(N)cc3[nH]2)cc1	none (no result: HT1080-NT tox, HT1080 IDH1KD tx)
CC(C)[C@H](NC(=O)OC(C)(C)C)c1nnc(SCc2cccc(F)c2)o1	KB-V1 MDR tox 13µM
O=C(COC(=O)COc1ccc(Br)cc1)NNC(=O)c1ccccc1	none
C=CCNC(=O)/C(C#N)=C/c1cc(Br)ccc1OC	HT1080-NT tox 21µM, HT1080 IDH1KD tx inconclusive
CCCCN(C(=O)CCC(=O)Nc1cc(C)on1)C(C(=O)NC1CCCC1)c1ccc(F)cc1 (stereo not drawn)	IL-1B inflam inh -77.0, KB-V1 MDR tox inconclusive
Cc1ccc(S(=O)(=O)NCc2ccc(C(=O)N3CCN(c4ccc([N+](=O)[O-])cc4)CC3)cc2)cc1	KB-V1 MDR tox inconclusive, KB-3-1 cytotox inconclusive
O=C(Nc1nonc1NC(=O)c1cccs1)c1cccs1	KB-V1 MDR tox 10µM, KB-3-1 cytotox inconclusive
Cc1ccc(S(=O)(=O)N2C[C@H]3N(C(=O)OC(C)C)N(C(=O)OC(C)C)C[C@H](OC(=O)NCc4ccccc4F)[C@@]3(O)C2)cc1	none
CCN(CC)CCN(Cc1cc2cccc(C)c2[nH]c1=O)C(=S)Nc1ccccc1	IL-1B inflam inh -80
CCn1c(COc2ccc(=O)n(-c3ccccc3)n2)nnc1SCc1cccc(OC)c1	KB-V1 MDR tox 16µM
CC1C(=O)NN=C1C(=O)N/N=C\C(Br)=C\c1ccccc1 (stereo not drawn)	none
N#Cc1ccc(C23OCCN2CCn2nc4ccccc4c23)cc1 (stereo not drawn)	none
COc1ccccc1/C=C/C(=O)/C=C/c1ccccc1O	IL-1B inflam inh -98.3, HT1080-NT tox 6.51µM, KB-V1 MDR tox inconclusive, HT1080 IDH1KD tx 5.8µM, KB-3-1 cytotox inconclusive
CCCCCc1c(C)nc(Nc2ccc(F)cc2)[nH]c1=O	HT1080-NT tox inconclusive, KB-V1 MDR tox inconclusive, HT1080 IDH1KD tx inconclusive
Cc1ccc(-n2c(Cc3ccccc3)n[nH]c2=S)c(C)c1	IL-1B inflam inh -66.5
Cc1ccc2c(c1)/C(=C/c1ccccc1)C(=O)N2	IL-1B inflam inh -82, KB-V1 MDR tox inconclusive, HT1080 IDH1KD tx inconclusive, KB-3-1 cytotox inconclusive
